Measurements: PubChem BioAssay (Tox21)
Records with an inconclusive call do not appear. Activity calls are given as the source filed them. Unless noted, calls come from the whole dose curve.

Legend:
[1] = Nuclear factor erythroid 2-related factor 2/antioxidant responsive element (Nrf2/ARE) small molecule agonists: qHTS cell viability counter screen in human keratinocytes (AID 1919968; active = well fitted curve in the direction sought with a large enough effect in the repeat runs; an effect the other way counts as inactive or inconclusive; note: nearly all actives have a fitted effect of over 55% in size)
Summary of the method: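 HaCaT ARE reporter line, 1,500 cells/well; 5 h settle, 37 C/5% CO2; cpd in DMSO pinned; 23 h exposure; CellTiter-Fluor, 1 h; fluorescence.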

[2] = Nuclear factor erythroid 2-related factor 2/antioxidant responsive element (Nrf2/ARE) small molecule agonists: luciferase reporter gene qHTS assay in human keratinocytes (AID 1919969); note: nearly all actives have a fitted effect of over 35% in size; note: potency is the fitted concentration of half-maximal effect
[3] = molecular target: Gonadotropin-releasing hormone receptor (Homo sapiens) (UniProt P30968); test: Human gonadotropin-releasing hormone receptor (GnRHR) small molecule agonists, calcium flux assay in GnRHR-HEK293 cells (AID 1920063); note: nearly all actives have a fitted effect of over 35% in size
Sequence of Gonadotropin-releasing hormone receptor (Homo sapiens) (P30968 whole entry, looked up): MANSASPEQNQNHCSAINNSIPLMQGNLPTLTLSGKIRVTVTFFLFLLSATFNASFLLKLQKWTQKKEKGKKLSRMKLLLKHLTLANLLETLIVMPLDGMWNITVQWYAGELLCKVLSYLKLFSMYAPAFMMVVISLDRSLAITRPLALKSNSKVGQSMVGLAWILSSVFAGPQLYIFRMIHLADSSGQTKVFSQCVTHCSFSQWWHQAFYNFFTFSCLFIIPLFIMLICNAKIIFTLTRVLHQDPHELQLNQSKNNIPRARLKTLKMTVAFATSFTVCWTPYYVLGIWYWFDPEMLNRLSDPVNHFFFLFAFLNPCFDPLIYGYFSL
Summary of the method: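 GnRHR-HEK293, 1500 cells/well, 18 h 37 C/5% CO2; Ca dye 1 h 37 C; cpd pinned (DMSO), agonist mode; kinetic FL 480/540, 3 min, 1 s reads; 15 conc, n=3.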

[4] = molecular target: KiSS-1 receptor (Homo sapiens) (UniProt Q969F8); test: Human kisspeptin (KISS1R) small molecule agonists, calcium flux assay in KISS1R-HEK293 cells (AID 1920064; active = well fitted curve in the direction sought with a large enough effect in the repeat runs; an effect the other way counts as inactive or inconclusive)
Sequence of KiSS-1 receptor (Homo sapiens) (Q969F8 whole entry, looked up): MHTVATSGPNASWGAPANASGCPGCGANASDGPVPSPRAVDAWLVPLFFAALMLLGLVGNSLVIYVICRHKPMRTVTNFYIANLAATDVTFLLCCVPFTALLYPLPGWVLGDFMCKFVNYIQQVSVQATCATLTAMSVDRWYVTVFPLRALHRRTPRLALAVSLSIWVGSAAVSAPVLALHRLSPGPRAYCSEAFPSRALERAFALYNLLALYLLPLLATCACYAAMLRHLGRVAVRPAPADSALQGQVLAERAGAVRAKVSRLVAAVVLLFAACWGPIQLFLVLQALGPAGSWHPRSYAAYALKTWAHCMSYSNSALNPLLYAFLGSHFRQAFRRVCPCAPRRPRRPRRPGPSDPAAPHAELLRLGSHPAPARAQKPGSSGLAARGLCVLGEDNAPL
Summary of the method: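 Stable human KISS1R HEK293 line; 18 h plating, 37 C/5% CO2; calcium dye 1 h 37 C; compound pin transfer; kinetic fluorescence Ex/Em 480/540, 3 min.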

[5] = p53 small molecule agonists, cell-based qHTS assay with human liver microsomes (AID 1963577)
Summary of the method: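 p53RE-bla cells, 4,000/well, compound added after 5 h, with human liver microsomes 0.5 mg/mL and NADPH 0.5 mg/mL final; 16 h at 37 C, then LiveBLAzer 2 h RT, fluorescence.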

[6] = p53 small molecule agonists, cell-based qHTS assay with rat liver microsomes (AID 1963578)
Summary of the method: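 p53RE-bla cells, 4,000/well, pre-incubated 5 h, then given compounds plus rat liver microsomes (0.5 mg/mL final) and NADPH (0.5 mg/mL final). Incubation 16 h at 37 C; beta-lactamase reporter read by LiveBLAzer fluorescence after 2 h at room temperature.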

[7] = p53 small molecule agonists, cell-based qHTS assay with human liver microsomes: qHTS cell viability counter screen (AID 1963579); note: nearly all actives have a fitted effect of over 45% in size
Summary of the method: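 p53RE-bla cells, 4,000/well, dosed 5 hours after plating, with human liver microsomes (0.5 mg/mL final) plus NADPH (0.5 mg/mL final), 16 hours at 37 C. Viability read as CellTiter-Glo luminescence after 30 min at room temperature.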

[8] = p53 small molecule agonists, cell-based qHTS assay with rat liver microsomes: qHTS cell viability counter screen (AID 1963580); note: nearly all actives have a fitted effect of over 45% in size
Summary of the method: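 In HCT-116 cells carrying a p53 response element-bla reporter, compounds were metabolically activated in situ by rat liver microsomes with NADPH over 16 h. Cell ATP content then served as the cytotoxicity measure.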

[9] = p53 small molecule agonists, cell-based qHTS assay: qHTS cell viability counter screen (AID 1963581); note: nearly all actives have a fitted effect of over 45% in size
Summary of the method: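 HCT-116 p53RE-bla cells, 4,000/well, plated 5 h before compound pin transfer; 16 h at 37 C; bla substrate 2 h RT; then CellTiter-Glo, 30 min RT, luminescence.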

[10] = molecular target: 5-hydroxytryptamine receptor 2A (Homo sapiens) (UniProt P28223); test: 5-hydroxytryptamine receptor 2A (HTR2A) small molecule antagonists, cell-based qHTS assay (AID 1963586); note: nearly all actives have a fitted effect of over 45% in size
Sequence of 5-hydroxytryptamine receptor 2A (Homo sapiens) (P28223 whole entry, looked up): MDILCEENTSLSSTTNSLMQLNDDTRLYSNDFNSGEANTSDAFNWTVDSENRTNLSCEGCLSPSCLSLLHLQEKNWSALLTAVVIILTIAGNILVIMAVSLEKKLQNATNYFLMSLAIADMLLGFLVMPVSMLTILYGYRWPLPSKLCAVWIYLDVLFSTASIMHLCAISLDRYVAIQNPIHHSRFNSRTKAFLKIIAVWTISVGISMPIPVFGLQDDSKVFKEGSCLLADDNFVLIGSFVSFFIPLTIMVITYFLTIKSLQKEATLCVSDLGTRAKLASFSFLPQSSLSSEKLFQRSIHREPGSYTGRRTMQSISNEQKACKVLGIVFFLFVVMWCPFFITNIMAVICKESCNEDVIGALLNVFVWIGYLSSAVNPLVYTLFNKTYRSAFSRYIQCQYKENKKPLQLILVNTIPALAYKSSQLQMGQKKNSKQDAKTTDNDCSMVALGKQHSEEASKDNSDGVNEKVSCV
Summary of the method: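 Antagonist-mode intracellular calcium assay: DOI (4 nM) added after 5 min compound pre-incubation at room temperature to dye-loaded HTR2A-CHO cells. Fluorescence followed for 3 min, sampled every second.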

[11] = molecular target: 5-hydroxytryptamine receptor 2A (Homo sapiens) (UniProt P28223); test: 5-hydroxytryptamine receptor 2A (HTR2A) small molecule agonists, cell-based qHTS assay (AID 1963587); note: nearly all actives have a fitted effect of over 30% in size
Summary of the method: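 HTR2A-CHO cells, plated 18 h at 37 C/5% CO2, dye-loaded 1 h at 37 C; compounds in DMSO added by pin tool (agonist mode). Intracellular calcium flux read as kinetic fluorescence on FDSS over 2 min at 1 s intervals.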

[12] = molecular target: Muscarinic acetylcholine receptor M1 (Homo sapiens) (UniProt P11229); test: Cholinergic receptor muscarinic 1 (CHRM1) small molecule antagonists, cell-based qHTS assay (AID 1963588); note: nearly all actives have a fitted effect of over 40% in size; note: potency is the fitted concentration of half-maximal effect
Sequence of Muscarinic acetylcholine receptor M1 (Homo sapiens) (P11229 whole entry, looked up): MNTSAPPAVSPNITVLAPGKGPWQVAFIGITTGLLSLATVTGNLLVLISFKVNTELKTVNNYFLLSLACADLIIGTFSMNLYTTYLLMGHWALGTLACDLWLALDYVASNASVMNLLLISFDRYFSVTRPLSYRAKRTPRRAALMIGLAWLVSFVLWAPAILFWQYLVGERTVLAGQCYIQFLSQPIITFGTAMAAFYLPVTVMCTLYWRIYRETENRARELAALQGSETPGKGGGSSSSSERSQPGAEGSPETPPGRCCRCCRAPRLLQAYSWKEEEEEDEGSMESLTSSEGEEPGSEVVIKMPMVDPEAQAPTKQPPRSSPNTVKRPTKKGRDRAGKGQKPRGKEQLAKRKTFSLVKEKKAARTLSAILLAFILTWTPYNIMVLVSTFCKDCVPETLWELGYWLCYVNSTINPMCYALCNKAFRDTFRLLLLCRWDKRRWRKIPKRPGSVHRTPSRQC
Summary of the method: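 CHRM1-CHO calcium-flux assay, antagonist mode. Cells were seeded 18 h, dye-loaded 1 h at 37 C and given compound for 5 min at RT, then acetylcholine was added at 50nM. FDSS fluorescence was read 3 min; 15 concentrations, three runs.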

[13] = molecular target: Muscarinic acetylcholine receptor M1 (Homo sapiens) (UniProt P11229); test: Cholinergic receptor muscarinic 1 (CHRM1) small molecule agonists, cell-based qHTS assay (AID 1963589); note: nearly all actives have a fitted effect of over 35% in size
Summary of the method: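 Human M1 in stable CHO line; 18 h plating, 1 h dye load 37 C; cpd added (agonist mode); Ca2+ fluorescence kinetic read, 1 s intervals; 15 conc, 3 runs.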

[14] = cAMP Responsive Elements (CRE) small molecule antagonists, cell-based qHTS assay (AID 1963591; active = well fitted inhibition curve with a large enough effect in the signal ratio in the repeat runs, not every such curve was filed as active; the % refers to the signal ratio)
Summary of the method: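 Beta-lactamase reporter read by FRET substrate (LiveBLAzer B/G) after 2 h at room temperature. CRE-bla HEK293T cells had received compound plus 0.25 uM (final) NKH477 for 3 h at 37 °C.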

[15] = molecular target: Beta-2 adrenergic receptor (Homo sapiens) (UniProt P07550); test: Adrenergic beta2 receptor (ADRB2) small molecule antagonists, cell-based qHTS assay (AID 1963592); note: series mostly up to about 92 µM; nearly all actives have a fitted effect of over 50% in size
Sequence of Beta-2 adrenergic receptor (Homo sapiens) (P07550 whole entry, looked up): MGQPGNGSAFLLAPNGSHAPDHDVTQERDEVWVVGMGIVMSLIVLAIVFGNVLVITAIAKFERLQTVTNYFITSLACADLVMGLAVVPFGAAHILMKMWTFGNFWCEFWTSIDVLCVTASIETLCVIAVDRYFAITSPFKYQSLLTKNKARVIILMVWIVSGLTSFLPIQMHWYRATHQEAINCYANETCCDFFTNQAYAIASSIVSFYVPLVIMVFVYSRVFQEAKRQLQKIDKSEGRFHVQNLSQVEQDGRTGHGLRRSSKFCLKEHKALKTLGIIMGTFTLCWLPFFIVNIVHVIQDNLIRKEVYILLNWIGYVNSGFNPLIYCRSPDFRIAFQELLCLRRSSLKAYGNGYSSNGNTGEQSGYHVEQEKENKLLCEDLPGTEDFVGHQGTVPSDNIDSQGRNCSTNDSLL
Summary of the method: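 Cells (CHO, stable ADRB2 overexpression) incubated 18-20hr at 37C; compounds added from DMSO; agonist mix (1nM isoproterenol, 100uM IBMX, 25uM Ro-20-1724) added; 0.5hr RT; d2-cAMP and anti-cAMP-cryptate added; 1hr RT; 665/615 nm read.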

[16] = molecular target: D(2) dopamine receptor (Homo sapiens) (UniProt P14416); test: Dopamine D2 receptor (DRD2) small molecule antagonists, cell-based qHTS assay (AID 1963595; active = well fitted inhibition curve with a large enough effect in the signal ratio in the repeat runs, with a control signal flat; the % refers to the signal ratio)
Sequence of D(2) dopamine receptor (Homo sapiens) (P14416 whole entry, looked up): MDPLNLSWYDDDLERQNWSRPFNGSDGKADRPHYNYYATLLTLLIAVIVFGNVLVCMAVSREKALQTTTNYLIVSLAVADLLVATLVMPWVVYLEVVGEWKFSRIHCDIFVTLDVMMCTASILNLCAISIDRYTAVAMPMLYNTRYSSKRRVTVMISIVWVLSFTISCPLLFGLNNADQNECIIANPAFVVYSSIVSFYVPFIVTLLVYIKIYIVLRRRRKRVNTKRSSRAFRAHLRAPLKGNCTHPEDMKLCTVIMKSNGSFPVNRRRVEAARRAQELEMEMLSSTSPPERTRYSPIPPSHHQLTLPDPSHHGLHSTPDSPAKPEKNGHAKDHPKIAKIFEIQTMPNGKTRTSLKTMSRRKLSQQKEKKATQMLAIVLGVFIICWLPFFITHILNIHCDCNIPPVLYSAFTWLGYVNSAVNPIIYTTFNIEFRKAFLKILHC
Summary of the method: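 Antagonist mode in DRD2-HEK293 cells: after compound addition with 0.1 mM Ro20-1724, cells received quinpirole (12 nM) and NKH477 (200 nM) for 30 min at room temperature; HTRF cAMP read after 1 h detection.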

[17] = p53 small molecule agonists, cell-based qHTS assay (AID 1963582; active = well fitted activation curve with a large enough effect in the signal ratio in the repeat runs, not every such curve was filed as active; the % refers to the signal ratio)
Summary of the method: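 Reporter line: p53RE-bla. Pre-incubation 5 h, 37 C, 5% CO2; compound (DMSO, pin tool) 16 h, 37 C; B/G FRET substrate 2 h RT; fluorescence intensity read.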

[18] = molecular target: D(2) dopamine receptor (Homo sapiens) (UniProt P14416); test: Dopamine D2 receptor (DRD2) small molecule agonists, cell-based qHTS assay (AID 1963594); note: nearly all actives have a fitted effect of over 35% in size
Summary of the method: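 HEK293 cells stably expressing DRD2 were cultured 24 h at 37 C, then given Ro20-1724 (0.1 mM final) and compounds for 10 min at room temperature. NKH477 (200nM) was then added for 30 min. cAMP was read by HTRF.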

[19] = cAMP Responsive Elements (CRE) small molecule agonists, cell-based qHTS assay (AID 1963590)
Summary of the method: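 HEK 293T CRE-bla, 2,000 cells/well, 18 h preincubation 37 C/5% CO2; cpds (DMSO) pinned, 3 h; LiveBLAzer B/G FRET substrate, 2 h RT.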

[20] = molecular target: Beta-2 adrenergic receptor (Homo sapiens) (UniProt P07550); test: Adrenergic beta2 receptor (ADRB2) small molecule agonists, cell-based qHTS assay (AID 1963593);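 note: CHO cells stably overexpressing human ADRB2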
Summary of the method: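 CHO cells stably over-expressing ADRB2 were plated overnight at 37C, then dosed with compounds plus a stimulation mix containing 100uM IBMX and 25uM Ro-20-1724 for 0.5hr at room temperature. cAMP was measured by HTRF competition, 1hr.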
% is set by controls: 0 for no effect and ±100 for the full control effect.

COc1cc2[nH]c(=O)[nH]c(=O)c2cc1OC
inactive: Potency [1] | Potency [2] | Potency [3] | outcome [4] | Potency [5] | Potency [6] | Potency [7] | Potency [8] | Potency [9] | Potency [10] | Potency [11] | Potency [12] | Potency [13] | Potency [14] | Potency [15] | Potency [16]

CCCC(C)c1ccccc1O (configuration not stated)
inactive: Potency [1] | Potency [2] | Potency [3] | outcome [4] | Potency [5] | Potency [6] | Potency [7] | Potency [8] | Potency [9] | Potency [17] | Potency [10] | Potency [11] | Potency [12] | Potency [13] | Potency [15] | Potency [18] | Potency [16]

CN1C(C)(C)CCCC1(C)C
inactive: Potency [1] | Potency [2] | Potency [3] | outcome [4] | Potency [5] | Potency [6] | Potency [7] | Potency [8] | Potency [9] | Potency [17] | Potency [10] | Potency [12] | Potency [13] | Potency [19] | Potency [14] | Potency [15] | Potency [16]

C=CC(C)(CCC=C(C)C)OC(=O)c1ccccc1 (configuration not stated)
inactive: Potency [1] | Potency [3] | outcome [4] | Potency [5] | Potency [6] | Potency [7] | Potency [8] | Potency [9] | Potency [17] | Potency [10] | Potency [11] | Potency [12] | Potency [13] | Potency [19] | Potency [14] | Potency [15] | Potency [18] | Potency [16]
active: Potency [2] 24.3 µM

CCCCNS(=O)(=O)c1ccc(C)cc1
inactive: Potency [1] | Potency [2] | Potency [3] | outcome [4] | Potency [5] | Potency [6] | Potency [7] | Potency [8] | Potency [9] | Potency [17] | Potency [10] | Potency [11] | Potency [12] | Potency [13] | Potency [19] | Potency [15] | Potency [20] | Potency [18] | Potency [16]

COc1c(N2CCNC(C)C2)c(F)cc2c(=O)c(C(=O)O)cn(C3CC3)c12 (configuration not stated)
inactive: Potency [1] | Potency [2] | Potency [3] | outcome [4] | Potency [5] | Potency [6] | Potency [7] | Potency [8] | Potency [9] | Potency [17] | Potency [19] | Potency [14] | Potency [15] | Potency [18] | Potency [16]

CN1Cc2cc(C(=O)N3CCC(C4CCNCC4)CC3)ccc2N[C@@H](CC(=O)O)C1=O
inactive: Potency [1] | Potency [2] | Potency [3] | outcome [4] | Potency [5] | Potency [6] | Potency [7] | Potency [8] | Potency [9] | Potency [17] | Potency [11] | Potency [13] | Potency [19] | Potency [20] | Potency [18] | Potency [16]
active: Potency [12] 1.63 µM

Cn1nnc2c(C(N)=O)ncn2c1=O
inactive: Potency [1] | Potency [2] | Potency [3] | outcome [4] | Potency [5] | Potency [6] | Potency [7] | Potency [8] | Potency [9] | Potency [17] | Potency [10] | Potency [11] | Potency [12] | Potency [13] | Potency [19] | Potency [14] | Potency [18] | Potency [16]

CCCCCOc1ccc(C2SC(=O)NC2=O)cc1OCC (configuration not stated)
inactive: Potency [1] | Potency [2] | Potency [3] | outcome [4] | Potency [5] | Potency [6] | Potency [7] | Potency [8] | Potency [9] | Potency [10] | Potency [11] | Potency [12] | Potency [13] | Potency [15] | Potency [20] | Potency [18] | Potency [16]

O=C(NCCCN1CCOCC1)c1ccc(Cl)cc1
inactive: Potency [1] | Potency [2] | Potency [3] | outcome [4] | Potency [5] | Potency [6] | Potency [7] | Potency [8] | Potency [9] | Potency [17] | Potency [10] | Potency [11] | Potency [12] | Potency [13] | Potency [15] | Potency [18] | Potency [16]

CCCCCCc1ccc(N)cc1
inactive: Potency [1] | Potency [3] | outcome [4] | Potency [5] | Potency [6] | Potency [7] | Potency [8] | Potency [9] | Potency [10] | Potency [11] | Potency [12] | Potency [15] | Potency [20] | Potency [18] | Potency [16]
active: Potency [2] 27.3 µM

O=C(O)CCCc1c[nH]c2ccccc12
inactive: Potency [1] | Potency [2] | Potency [3] | outcome [4] | Potency [5] | Potency [6] | Potency [7] | Potency [8] | Potency [9] | Potency [17] | Potency [11] | Potency [12] | Potency [13] | Potency [15] | Potency [18] | Potency [16]

CCN(CCO)CCCC(C)Nc1ccnc2cc(Cl)ccc12 (configuration not stated)
inactive: activity change, negative = cytotoxicity [1] -14.6% [at 8.39 µM] | activity, positive = activation [2] -5.51% [at 8.39 µM] | activity change [3] -0.334% [at 5.22 µM, stronger effect = higher value] | activation [4] -0.232% [at 6.97 µM] | activation [5] 9.14% [at 5.99 µM] | activation [6] 0.449% [at 5.99 µM] | activity change, negative = cytotoxicity [7] -18.4% [at 5.99 µM] | activity change, negative = cytotoxicity [8] -0.0605% [at 5.99 µM] | activity change, negative = cytotoxicity [9] 14.7% [at 5.99 µM] | activation [17] 0.694% [at 5.99 µM] | activation [19] 0.273% [at 8.39 µM] | activity change, negative = inhibition [14] -1.93% [at 8.39 µM] | activity change, negative = inhibition [15] 1.52% [at 8.39 µM] | activation [20] 0.519% [at 8.39 µM] | activity change, negative = inhibition [16] 12.2% [at 8.38 µM]

Cc1c(Cl)cccc1[N+](=O)[O-]
inactive: Potency [1] | Potency [2] | Potency [3] | outcome [4] | Potency [5] | Potency [6] | Potency [7] | Potency [8] | Potency [9] | Potency [17] | Potency [10] | Potency [11] | Potency [12] | Potency [13] | Potency [19] | Potency [14] | Potency [20] | Potency [16]
